From ChEMBL document CHEMBL4513216, “Probing the Open Global Health Chemical Diversity Library for Multistage-Active Starting Points for Next-Generation Antimalarials” (ACS Infect Dis, 2020) come the findings set out here.

Out of some 69,000 compounds screened, about 8,600 (12%) showed an effect of 50% or more. This is one part of a sample in which strong results are shown more often than they occur.

This assay concerns Plasmodium berghei. Briefly: Screen against P. berghei liver stage (PbLuc), transformed with Luciferase, at 10uM. It is filed as functional, HepG2. As to conditions: tested at 10 uM.
Regarding `Cc1nc(CN2CCCC2c2noc(C3CC3)n2)nc2ccccc12` (stereo unspecified), the INHIBITION stood at 80.25%.

On to `COCCC1(CNC(=O)Nc2ccnc(C)c2)CCCC1`, for which the INHIBITION is 57.4%.

Turning to `Clc1ccccc1C1(c2ccnc(C3CCCC3)n2)CCNCC1`, the INHIBITION is on record as 94.4%.

As for `Cc1nc(N)cc(C2CCN2CCC(N)=O)n1` (stereo unspecified), the INHIBITION was -4.87%.

In the case of `Cc1cnc(N2C[C@@H]3C[C@H](C(=O)N(C)C)[C@H](C2)O3)nc1`, the INHIBITION was found to be 17.3%.

For the molecule `CN(C)C(=O)N1CCc2c(nnn2C)C1COCC1CC1` (stereo unspecified), the INHIBITION was 12.7%.

Take `CO[C@@H]1CCN(S(=O)(=O)N(C)C)[C@@H]2CN(Cc3cccnc3)C[C@@H]21`: the INHIBITION is 36.2%.

As to `COc1ccc(F)c(NCc2ccc(C(=O)N(C)C)[nH]2)c1`, the INHIBITION was -22.6%.

Take `Cc1ccccc1C(C(=O)N(C)CCc1cnn(C)c1)N(C)C` (stereo unspecified): the INHIBITION was 31.7%.

Turning to `Cc1cc(C(=O)N[C@H](C)c2onc(-c3cccnc3)c2C(=O)O)c(C)o1`, the INHIBITION is -30.7%.

As to `CC(NC(=O)NCCCN1CCc2ccccc2C1)c1nncn1C` (stereo unspecified), the INHIBITION stood at -120%.

Regarding `c1nc2c(c(N3CCOCC3)n1)CCNCC2`, the INHIBITION turned out to be 27.5%.

`CCOc1ccc(S(=O)(=O)N(C)Cc2cnn(CC)c2)cc1`: the INHIBITION worked out at 55.7%.

In the case of `Cc1noc(C)c1-c1nc(C2CCCNC2)ccc1CO` (stereo unspecified), the INHIBITION was -15.3%.

As to `CC(C)CCN(C(=O)c1ccc(-n2ncc(C#N)c2N)cc1)C1CC1`, the INHIBITION is reported as 19.5%.

As for `Cc1cc(OC(F)F)c(C(=O)N2CC[C@H](O)C2)s1`, the INHIBITION amounted to 3.58%.

Take `CCn1cnnc1CNC(=O)N1CCN(c2ccc(OC)cc2)CC1`: the INHIBITION is listed as 36.1%.

In the case of `COc1cccc(CNC(=O)CCC2=Nc3ccccc3S(=O)(=O)N2)c1`, the INHIBITION was 57%.

On to `Cc1cccc(CN2CCc3ncnc(N4CCN(C)CC4)c3CC2)n1`, for which the INHIBITION amounted to -110%.

For `CN(C)C(=O)[C@@H]1CCO[C@@H]2CCN(CCc3ccccc3)C[C@@H]21`, the INHIBITION is reported as 28.5%.

As for `CC(C)c1cc(NCc2csc(C(C)C)n2)nc(N)n1`, the INHIBITION amounted to 58%.

For `CCc1noc(C(C)N(C)CC(=O)Nc2ccc(Cl)c(C(F)(F)F)c2)n1` (stereo unspecified), the INHIBITION is listed as 90.2%.

For the molecule `CCOCCc1nc(-c2cnn3c(C)cc(C)nc23)no1`, the INHIBITION is reported as 10.6%.

Consider `CCc1cnc2c(c1Nc1ccc(C)c(F)c1)c(=O)n(C)c(=O)n2C`, for which the INHIBITION turned out to be 53.1%.

On to `N#Cc1cccnc1OC1CCN(S(=O)(=O)c2c(F)cccc2F)CC1`, for which the INHIBITION is 54.6%.

Turning to `CS(=O)(=O)N1CCO[C@H]2[C@@H](Oc3ncccc3F)CC[C@@H]21`, the INHIBITION is 32.2%.

Take `Cc1ccc(OCc2occc2C(=O)N2CCCCC(N)C2)cc1` (stereo unspecified): the INHIBITION was 11.8%.

For `CC(C)c1noc(CCNC(=O)N2CCSC(C(C)C)C2)n1` (stereo unspecified), the INHIBITION is 37.9%.

As to `O=C(O)c1cnc(N2CCC(c3nccn3CC3CC3)CC2)c(Cl)c1`, the INHIBITION came to 25.9%.

In the case of `CN(C(=O)c1ccc[nH]1)C1CC(=O)N(Cc2ccccc2)C1=O` (stereo unspecified), the INHIBITION is recorded as 15.2%.

Consider `Cc1ccc(C(=O)N2CCSCC2)cc1N1CCNC1=O`, for which the INHIBITION was determined as 48.5%.

For `COCC(=O)N1CCN(C(=O)Cc2cccs2)[C@H]2CS(=O)(=O)C[C@H]21`, the INHIBITION came to -6.11%.

Turning to `CN(Cc1nnc(C2CC2)o1)Cc1ccccc1N1CCOCC1`, the INHIBITION was 20.19%.

As for `O=C(NC[C@H]1OC[C@@H]2CCN(Cc3ccco3)C[C@@H]21)c1ccnnc1`, the INHIBITION is 6.72%.

As to `Cc1cc(C)n(NC(=O)c2ccccc2F)c(=O)c1`, the INHIBITION was 47.1%.

With `COCc1nc(CNc2cccc(-c3csc(C)n3)c2)cs1`, the INHIBITION stood at 18.9%.

Turning to `O=C(NCCc1cccs1)[C@H]1CO[C@H]2CCNC[C@H]2C1`, the INHIBITION came out at 39.8%.

Regarding `Cc1nc(CCNc2nc(N(C)C)nc3c2CCCC3)cc(=O)[nH]1`, the INHIBITION is reported as 24.7%.

For `CC(C)CC(NC(=O)CSc1ccc(F)c(Cl)c1)C(=O)O` (stereo unspecified), the INHIBITION came out at 75.8%.

As to `CCC(C)(COc1ncccc1Cl)NCC(=O)Nc1ccc(Br)cn1` (stereo unspecified), the INHIBITION stood at 36.5%.

Regarding `CC(=O)NCCCNC(=O)Nc1ccccc1-n1nc(C)cc1C`, the INHIBITION is reported as 9.06%.

With `CC(C)CN(C(=O)Nc1cccnc1)C1CC1`, the INHIBITION is recorded as -18.5%.

As to `CN(C(=O)Cn1nc(-c2ccc(F)cc2)ccc1=O)C1CCS(=O)(=O)C1` (stereo unspecified), the INHIBITION amounted to 13.4%.

For `Cc1cnn(CCNCc2csc(-c3ccccc3)n2)c1`, the INHIBITION was 34.75%.

`Cc1ccccc1CN(CCN(C)C)Cc1ccc(S(C)(=O)=O)cc1`: the INHIBITION is given as 40.4%.

For the molecule `O=C(Nc1nc2c(s1)CNCC2)NC1CCCC1`, the INHIBITION turned out to be 44.5%.

In the case of `O=C(c1c[nH]c(=O)[nH]1)N1CCCC2(CCC(=O)N(C3CCCC3)C2)C1` (stereo unspecified), the INHIBITION is reported as 37.7%.

For the molecule `COc1ccccc1C1(CNc2ncc(S(N)(=O)=O)s2)CC1`, the INHIBITION is -10.9%.

For `CCc1nc(CN2CCCC(NCc3nc4ccccc4o3)C2)no1` (stereo unspecified), the INHIBITION was -21.7%.

Turning to `CN(CC(=O)Nc1cc(-c2cc(Cl)cc(Cl)c2)[nH]n1)S(C)(=O)=O`, the INHIBITION is reported as -51.9%.

As for `COc1ccnc(CNc2nc(C)nc3ccsc23)c1`, the INHIBITION is on record as 76.9%.

For `Cc1nn(C)c2nc(NC(C)c3n[nH]c(=O)[nH]3)sc12` (stereo unspecified), the INHIBITION is listed as 28.5%.

As for `Cc1cccc(CN2C(=O)CCC23CCN(C(=O)c2ccco2)CC3)c1`, the INHIBITION is given as -7.28%.

As to `Cc1cc(F)c2c(c1)CCCN2Cc1cc(=O)n(C)c(=O)n1C`, the INHIBITION worked out at -14.2%.

Regarding `CCCc1noc(C(C)N2CCN(c3ccc(C#N)cn3)CC2)n1` (stereo unspecified), the INHIBITION is on record as 5.23%.

Consider `COCCNc1ncc(-c2cccc(OC)c2)c(-c2nccn2C)n1`, for which the INHIBITION is listed as 3.48%.
